# Assay outcomes: PubChem, several laboratories
# NR3A LBD binder: NR3A (human) ligand-binding domain modulation; Tm shift relative to glycine control, % at 25 µM; actives 2.5% (n = 340,000); AID 1259313; NR3A LBD differential scanning fluorimetry, Tm shift; 0% = protein alone, 100% = glycine-bound protein;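 active means melting temperature shift of at least 10% of the positive control shift, at one fixed dose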
# ADAM17 inh: inhibits human ADAM17 | actives 0.83% (n = 370,000) | inhibition, % at 6.95 µM | recombinant ADAM17, EDANS/DABCYL FRET peptide cleavage | AID 720648;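 active means inhibition above the mean of compounds lying between control limits plus 3 SD, set per campaign, cut at about 8.5% in these data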;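 further: 0% = DMSO-only wells as the low control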
# Target sequence (P78536 215-824 limits assumed): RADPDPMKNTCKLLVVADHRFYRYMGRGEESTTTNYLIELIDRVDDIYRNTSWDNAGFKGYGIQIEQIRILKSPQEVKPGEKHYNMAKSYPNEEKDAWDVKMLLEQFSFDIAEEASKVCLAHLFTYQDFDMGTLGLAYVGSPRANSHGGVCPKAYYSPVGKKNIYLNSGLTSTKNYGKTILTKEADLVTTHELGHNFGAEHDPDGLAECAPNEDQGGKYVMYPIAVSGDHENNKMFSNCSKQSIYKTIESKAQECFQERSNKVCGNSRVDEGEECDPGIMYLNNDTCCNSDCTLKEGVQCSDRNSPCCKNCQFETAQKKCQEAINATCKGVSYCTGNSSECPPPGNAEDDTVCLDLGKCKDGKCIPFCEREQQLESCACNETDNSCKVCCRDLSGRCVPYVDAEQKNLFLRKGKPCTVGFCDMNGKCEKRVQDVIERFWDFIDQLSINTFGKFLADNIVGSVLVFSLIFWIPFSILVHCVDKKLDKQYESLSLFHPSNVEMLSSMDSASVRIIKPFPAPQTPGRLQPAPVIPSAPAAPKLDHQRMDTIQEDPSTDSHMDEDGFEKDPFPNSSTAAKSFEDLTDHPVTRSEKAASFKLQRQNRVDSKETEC
# sPLA2-III inh: Inhibits HGIII-sPLA2 liposome hydrolysis, primary screen | QFRET BODIPY PC-A2 liposome hydrolysis, fluorescence | inhibition, % at 12.2 µM | actives 0.56% (n = 370,000) | AID 743126;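 active means inhibition above mean plus 3 SD of compounds lying within the high and low control bounds, cut at about 19% in these data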;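 further: 0% = median of test compound wells and 100% = no enzyme DMSO wells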
# FAS-TE inh: blocks the thioesterase domain of human fatty acid synthase | AID 602261 | recombinant FAS-TE, OMFH fluorogenic substrate, fluorescence endpoint | actives 0.67% (n = 360,000) | inhibition, % at 15 µM | P49327;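 active means compounds whose normalised, plate-corrected inhibition of enzyme fluorescence in the single-dose primary screen is 50% or more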;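 further: 0% = DMSO with enzyme and 100% = substrate without enzyme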
# ADAM10 inh: ADAM10 inhibition, QFRET primary screen | inhibition, % at 7 µM | actives 0.62% (n = 370,000) | recombinant ADAM10, EDANS/DABCYL FRET peptide cleavage, 3 h;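 active means inhibition above a per-campaign cutoff equal to the mean of compounds falling between control-based bounds plus 3 SD, cut at about 20% in these data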;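 further: 0% = DMSO wells while the 100% control is not disclosed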
# * marks the source's active call; other numbers are inactive results; . = no result given. Shown are actives, neighbours in structure and some others; about 4.3% of the full set was active somewhere.
SMILES,NR3A LBD binder,ADAM17 inh,sPLA2-III inh,FAS-TE inh,ADAM10 inh
O=C(O)c1ccc2c(=O)n3c(nc2c1)/C(=C/c1cccc(O)c1)CC3,1,-3,2,-2,-4
O=C(CCCN1C(=O)S/C(=C\c2ccccc2)C1=O)NNC(=O)c1ccccc1O,0,-4,25*,8,1
O=C(CN1C(=O)CCSc2ccccc21)Nc1ccc(Cl)c(Cl)c1,.,5,-9,.,2
O=C(CCCN1C(=O)/C(=C/c2ccccc2Cl)SC1=S)NNC(=O)c1ccc(Cl)cc1Cl,2,2,16,-1,21*
COc1ccc(-c2cc(-c3nnc(COC(=O)c4ccc(O)cc4)o3)c3ccccc3n2)cc1OC,15*,-13,-33,10,-24
Cc1ccc(NC(=S)NNC(=S)Nc2ccc(C)cc2C)cc1,11*,-4,-6,5,-1
CCCCN1CCS(=O)(=O)N(Cc2ccc(Cl)cc2)C(C(=O)OC)C1 (configuration not stated),.,-5,0,.,-4
CC1(c2ccc3ccccc3c2)NC(=O)N(CC(=O)NCC(C)(C)N2CCOCC2)C1=O (configuration not stated),17*,-1,6,-7,-4
CCOC(=O)c1cc(-c2ccccc2)sc1NC(=O)COC(=O)c1cccc(S(N)(=O)=O)c1,3,-2,2,9,1
CSc1ccccc1NC(=O)COC(=O)CCc1ccccc1,14*,1,2,4,-6
CC(C)c1ccc(NC(=O)COC(=O)[C@H](CCC(N)=O)NC(=O)c2ccc(F)cc2)cc1,-1,0,-20,9,0
COC(=O)[C@]12C[C@H](CC(=O)NCc3ccc(C)o3)C(=O)N(CCc3ccc(OC)c(OC)c3)C1=C[C@H](COCc1ccccc1)O[C@@H]2C,.,-2,-15,.,4
CC(NO)/C(=N\O)c1cccs1 (configuration not stated),-1,-3,24*,-10,-8
Nc1cc(-c2ccc(Br)cc2)nn1S(=O)(=O)c1ccccc1,-6,3,-1,13,-11
COc1ccc(Cl)cc1NC(=O)COC(=O)Cc1cc(OC)c(OC)c(OC)c1,17*,1,-6,2,-3
Cc1cccc(C(=O)Nc2nnc(SCC(=O)Nc3ccc4c(c3)oc3ccccc34)s2)c1,76*,-1,8,-5,10
COC(=O)C[C@H]1CC[C@@H]2[C@H](COc3ccc(NC(=O)c4cccc(Cl)c4)cc3C(=O)N2C)O1,.,-3,-3,.,0
O=C(CN(CCc1ccccc1)S(=O)(=O)c1ccc(Cl)s1)N1CCOCC1,.,-3,14,.,-12
O=C1c2ccccc2C(=O)c2cc(N3CCCCC3)ccc21,38*,-1,6,15,-6
O=C(NCc1ccccc1)[C@H]1CCCN1C(=O)[C@H]1CCCN1C(=O)c1ccc(OC(F)(F)F)cc1,.,-5,8,.,-2
C[C@H]1[C@@H](NC(=O)c2ccc(C(C)(C)C)cc2)CC[C@@]23CCCN2C(=O)CCC[C@@H]13,.,1,2,.,1
COCCOc1cc(N2C(=O)CSCC2=O)c(Cl)cc1Cl,12*,2,-51,-7,8
Cn1c(Cl)nc2ccccc21,-2,-1,6,-8,-4
Cc1ccsc1/C=N/NC(=O)c1nnn(-c2nonc2N)c1CSc1ccccc1,36*,-6,-3,-4,-5
COc1ccccc1NC(=O)Nc1nc(CC(=O)Nc2cccc(F)c2)cs1,28*,6,-22,13,18
SMILES,NR3A LBD binder,ADAM17 inh,sPLA2-III inh,FAS-TE inh,ADAM10 inh
O=C(O)CCCCCN1C(=O)/C(=C\c2cn(-c3ccccc3)nc2-c2cccs2)SC1=S,7,-2,5,-41,3
O=C(Nc1cccc(F)c1)Nc1ccc2c(c1)C(=O)OC2,14*,-2,-3,5,4
CCC(C)CNC(=O)c1oc(=O)c2ccccc2c1-c1ccc(C)cc1 (configuration not stated),.,2,-4,.,0
C=C(C)/C=C1/C(Cc2ccccc2)N(CC2CC2)C(=N)N1C(=O)OCc1ccccc1 (configuration not stated),.,-18,8,.,-57
COc1cc(/C=C2/SC(=O)N(CC(=O)N3CCCC3)C2=O)ccc1Oc1ccc([N+](=O)[O-])cn1,13*,1,0,14,-3
Cc1ccc(CN2CCCCC(NC(=O)c3ccccc3C)C2=O)cc1 (configuration not stated),.,-6,9,.,-7
CCOc1ccc(CNC(=O)CCCn2nc(CC)n3c(cc4occc43)c2=O)cc1,1,-2,-3,-1,-8
Nc1[nH]c(C(=O)c2ccc(Br)cc2)c(-c2ccncc2)c1C(=O)NCCc1c[nH]c2ccccc12,.,4,-43,.,2
O=C(Cc1ccc(Cl)cc1)Nc1ccc2oc(=O)ccc2c1,0,-34,-2,3,-109
CCc1ccccc1NC(=O)CN1CCN(C(=O)CN2C(=O)NC3(CCCCC3C)C2=O)CC1 (configuration not stated),21*,-1,-4,-9,4
Cc1cccc(NC(=O)c2ccccc2O)c1C,-5,-8,-19,-8,-24
O=[N+]([O-])c1ccc(N/N=C/C=C/c2ccco2)cc1,41*,8,-7,16,8
O=C(OCc1cn(Cc2c(F)cccc2F)nn1)N1CCCC1,.,-1,1,.,1
Cc1ccsc1C(=O)Nc1ccc(C(=O)O)cc1,0,-1,4,-7,-8
Cc1ccc(CN2CCN(CC(=O)N=Nc3c(O)[nH]c4ccccc34)CC2)cc1,20*,0,-6,-3,4
Nc1nonc1-n1nnc(C(=O)N/N=C/c2ccoc2)c1CSc1ccc(Cl)cc1,35*,-4,4,16,3
CCOP(=O)(OCC)/C(C#N)=C/c1ccc(-c2ccc(F)cc2F)o1,13*,-8,-6,8,-12
CCCc1cc(=O)oc2c(C)c(OS(C)(=O)=O)ccc12,16*,-20,8,-2,-69
N#C/C(=C\c1ccc(-c2cccc([N+](=O)[O-])c2)o1)C(=O)Nc1nc(-c2cccs2)cs1,11*,-3,3,16,-6
CCN(CC(=O)Nc1ccc(NC(C)=O)cc1)C(=O)/C=C/c1ccc2c(c1)OCO2,31*,-50,-11,-6,-168
CC(=O)Nc1ccc(S(=O)(=O)N2CCN(S(=O)(=O)c3ccc(NC(C)=O)cc3)CC2)cc1,-1,-1,4,-1,1
COC(=O)c1sccc1-c1ccc(C(=O)Nc2cccc(Cl)c2)o1,24*,0,1,29,5
COc1c2occc2c(OC)c2c(=O)cc(C(F)(F)F)oc12,16*,-2,4,-9,-3
COc1ccc(-c2nn(-c3ccccc3)cc2/C=N/NC(N)=S)cc1OC,19*,0,-4,11,-6
Cc1noc(/C=C/N(C)C)c1S(=O)(=O)N1CCN(c2ccccc2)CC1,-1,2,11,15,1
